In PubChem BioAssay AID2013 (Sanford-Burnham Center for Chemical Genomics, 2009) one finds inhibition data, which are given here for 46 compounds.

SMILES strings stand for the structures. Among all 290,000 compounds or so, about 370 (0.13%) were called active. Shown is part of a subset that was picked to be rich in actives. Measured potencies and affinities stand elsewhere. Unmarked numbers belong to inactive results.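 How the source made its calls: active means spots per cell inhibited over 60%, with over 100 cells counted and total cytoplasm intensity under 500,000; inconclusive means wells with under 100 cells, flagged as likely toxic; inactive means the rest.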

For this test, the target named is G-protein coupled receptor 55 (Homo sapiens) (UniProt Q9Y2T6). The experiment in a line: GPR55 antagonists blocking LPI-driven arrestin recruitment, primary screen, imaging, U2OS, beta-arrestin-GFP, LPI agonist (AID 2013).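 Further: U2OS cells stably carrying GPR55 and arrestin-GFP stimulated by 5 µM LPI near EC80; imaged beta-arrestin-GFP aggregate spots per cell after agonist stimulation; plate controls were LPI-stimulated DMSO wells for no effect and DMSO wells without LPI for full effect.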 To be noted: U2OS GPR55 beta-arrestin-GFP translocation imaging, LPI antagonism; at 10 µM; hits give high values. A general note: Arrestin recruitment assays detect the binding of arrestin to an activated receptor.
G-protein coupled receptor 55 (Homo sapiens), sequence (Q9Y2T6 whole entry, looked up): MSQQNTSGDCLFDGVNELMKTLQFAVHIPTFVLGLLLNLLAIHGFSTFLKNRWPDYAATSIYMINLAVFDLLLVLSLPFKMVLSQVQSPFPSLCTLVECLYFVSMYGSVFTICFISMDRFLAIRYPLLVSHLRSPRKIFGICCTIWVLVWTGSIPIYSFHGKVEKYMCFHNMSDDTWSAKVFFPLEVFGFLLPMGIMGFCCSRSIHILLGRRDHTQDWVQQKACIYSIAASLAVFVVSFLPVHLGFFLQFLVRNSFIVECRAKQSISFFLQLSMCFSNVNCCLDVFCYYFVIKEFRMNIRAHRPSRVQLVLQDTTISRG
Broadly, the inhibition is the drop in the measured response relative to a control, in per cent. Regarding `CC(C(=O)Nc1cccnc1)n1cc([N+](=O)[O-])cn1` (stereo unspecified), the inhibition was 9.4%.

Consider `NC(=O)c1ccc[n+](CC(=O)c2ccc(Br)cc2)c1`, for which the inhibition was 9.5%.

On to `CC(C)c1ccc(C2CC(=O)c3cnc(NC(=O)c4ccco4)nc3C2)cc1` (stereo unspecified), for which the inhibition was 6.3%.

With `CC(C)(C)OC(=O)NCc1ccc(CNC(=O)c2[nH]cnc2C(=O)N[C@@H](Cc2ccccc2)C(=O)OCc2ccccc2)cc1`, the inhibition is 35.5%.

In the case of `CC(=O)NS(=O)(=O)c1ccc(NC(=O)C(Sc2ccccc2)c2ccccc2)cc1` (stereo unspecified), the inhibition was 8%.

On to `Cc1ccc(/C=C/C(=O)O)cc1S(=O)(=O)N1CCCc2ccccc21`, for which the inhibition is 9.5%.

In the case of `Cc1cc(C)c(C(=O)Nc2ccc(S(=O)(=O)Nc3onc(C)c3C)cc2)c(C)c1`, the inhibition was 4.6%.

In the case of `CCCCN(CC)C(=O)CSc1nc2c(sc(=S)n2-c2ccc(OCC)cc2)c(=O)[nH]1`, the inhibition was 6.8%.

In the case of `Cc1cc(C)c(NC(=O)c2ccccc2C(=O)c2ccccc2)c(C)c1`, the inhibition was 10.3%.

Take `O=C(NC12CC3CC(CC(C3)C1)C2)c1ccc(-c2ccc(Br)cc2)o1`: the inhibition was 63.8% (active).

For the compound `CCc1noc(C)c1C(=O)N1CC(C)OC(C)C1` (stereo unspecified), the inhibition was 22%.

Take `CNC(=O)c1sccc1Oc1ccc(F)cc1[N+](=O)[O-]`: the inhibition is 8.2%.

In the case of `Nc1nonc1-n1nnc(C(=O)N/N=C/c2ccccc2Cl)c1-c1ccc2c(c1)OCO2`, the inhibition was -3.5%.

In the case of `COc1ccccc1NS(=O)(=O)c1cc(N)ccc1N1CCCCC1`, the inhibition was -8.3%.

Consider `CCN(C(=O)CSc1nnc(Nc2ccccc2C)s1)C1CCS(=O)(=O)C1` (stereo unspecified), for which the inhibition was 12.3%.

For the compound `Cc1ccc(C)c(NC(=O)c2ccccc2C(=O)c2ccccc2)c1`, the inhibition was 79.4% (active).

`CC(=O)c1ccc(N2CCN(C3CCC(C(C)(C)C)CC3)CC2)cc1` (stereo unspecified): the inhibition was 9%.

Consider `CCN(CC)S(=O)(=O)c1cc(C(=O)Nc2cc(C)[nH]n2)ccc1Cl`, for which the inhibition is 17.6%.

Regarding `C=C(C)CNC(=S)NNC(=O)CCn1c2ccccc2c2ccccc21`, the inhibition was -10.4%.

In the case of `O=C(OCn1ncc(Cl)c(Cl)c1=O)c1ccc(F)cc1`, the inhibition is 1.3%.

As for `Cc1ccccc1N1CCN(C(=O)C2CCC(=O)N(C3CCCC3)C2)CC1` (stereo unspecified), the inhibition is 5.6%.

For `O=C(CSc1nc2ccccc2o1)Nc1ccccc1N1CCOCC1`, the inhibition was -2.4%.

As for `CCCOC(=O)c1ccc(Oc2c(-c3ccc(O)cc3O)n[nH]c2C)cc1`, the inhibition was 36.9%.

With `O=C(c1ccc(Oc2ccc([N+](=O)[O-])cc2Cl)cc1)N1CCCC1`, the inhibition was -12.4%.

With `Cc1cccn2c(=O)c3cc(C(=O)NCc4ccco4)c(=N)n(C(C)C)c3nc12`, the inhibition was 45.5%.

As for `O=C(c1ccccc1)N1N=C(c2ccccc2)CC1c1ccccc1[N+](=O)[O-]` (stereo unspecified), the inhibition is 4%.

With `O=C(NCCc1ccc(Cl)cc1)c1cc2ccccn2n1`, the inhibition is 6.6%.

Regarding `Cc1cc(C)nc(NS(=O)(=O)c2ccc(NC(=O)C3CC3)cc2)n1`, the inhibition is 0%.

As to `CCOC(=O)C1C(C(=O)OCC)C1(c1ccccc1)c1ccccc1` (stereo unspecified), the inhibition is 94.1% (active).

Turning to `COc1cccc(NC(=O)c2cccc(C(=O)Nc3cccc(OC)c3)c2)c1`, the inhibition is -0.6%.

In the case of `O=[N+]([O-])c1c(Nc2ccc(O)cc2)cc(Cl)c2nonc12`, the inhibition is 90.4% (active).

Take `Cn1c(=O)c(C(=O)NCCc2ccccc2)c(O)c2ccccc21`: the inhibition was 11.2%.

Regarding `CCCCC1(CO)C(=O)N(c2ccccc2)N(c2ccccc2)C1=O`, the inhibition was -5.2%.

`N=c1c2c(ncn1CCCO)Oc1cc(O)ccc1C2c1ccccc1` (stereo unspecified): the inhibition was 33.6%.

As for `O=C(O)c1cccc(COc2ccccc2Cl)c1`, the inhibition was 4.2%.

In the case of `CC(C)CCN(Cc1ccco1)S(=O)(=O)c1ccc(-c2ccc(=O)[nH]n2)s1`, the inhibition is 12.8%.

For the compound `CN(C(=O)c1ccccc1OCc1ccc(Cl)cc1)c1ccccc1`, the inhibition was 4.2%.

Regarding `CCc1ccccc1NS(=O)(=O)c1c(C(=O)N2CCCCCC2)c(C)n(C)c1C`, the inhibition is 3.1%.

In the case of `CC(=O)Oc1ccc2ccccc2c1C(NC(=O)Cc1ccccc1)c1ccc(Cl)cc1` (stereo unspecified), the inhibition is 3.5%.

As for `CCCCOc1ccc(-c2nnn(CC(=O)NCCc3c[nH]c4ccccc34)n2)cc1`, the inhibition is 4%.

Turning to `Cc1sc2nc(CSc3nc4ccccc4c(=O)n3CCCN3CCOCC3)[nH]c(=O)c2c1C`, the inhibition is 89.7% (active).

Turning to `N#CC(C#N)=C1C=C2C=C(N3CCCCCC3)CCC2CC1` (stereo unspecified), the inhibition is 23.3%.

Take `S=C(Nc1cccc(Cl)c1)Nc1ccccc1Oc1ccccc1`: the inhibition is 8.7%.

`COc1ccc(-c2nn(-c3ccccc3)cc2/C=C2/SC(=S)N(CCC(=O)O)C2=O)cc1`: the inhibition is 2.4%.

For `CCOC(=O)C(C)(C)NS(=O)(=O)c1ccc(Cl)c([N+](=O)[O-])c1`, the inhibition is 6.3%.

Consider `CCOC(=O)N1CCN(Cc2nc3c(c(=O)n(C)c(=O)n3C)n2CCC(C)C)CC1`, for which the inhibition was -1.3%.
